{"source": "ChEMBL document CHEMBL3433997", "about": "“St. Jude Leishmania screening dataset” (2016)"}
{"target": "Solute carrier family 2, facilitated glucose transporter member 1 (Homo sapiens) (UniProt P11166)", "sequence (P11166 whole entry)": "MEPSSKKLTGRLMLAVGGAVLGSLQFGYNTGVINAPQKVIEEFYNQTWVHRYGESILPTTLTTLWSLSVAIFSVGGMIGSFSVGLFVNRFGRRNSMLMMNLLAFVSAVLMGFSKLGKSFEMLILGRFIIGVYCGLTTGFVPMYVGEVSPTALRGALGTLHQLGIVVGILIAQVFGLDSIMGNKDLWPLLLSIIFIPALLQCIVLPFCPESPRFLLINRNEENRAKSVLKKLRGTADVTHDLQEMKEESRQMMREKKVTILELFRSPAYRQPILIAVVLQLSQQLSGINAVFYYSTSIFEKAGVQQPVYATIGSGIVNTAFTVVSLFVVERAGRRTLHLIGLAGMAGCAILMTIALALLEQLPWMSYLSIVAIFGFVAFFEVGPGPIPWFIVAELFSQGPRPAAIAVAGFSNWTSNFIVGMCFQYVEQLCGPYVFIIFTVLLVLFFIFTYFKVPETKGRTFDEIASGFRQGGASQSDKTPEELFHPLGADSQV", "experiment": "ST_JUDE_LEISH: Cytotoxicity at 2uM final concentration against transgenic Leishmania Mexicana promastigotes LmGLUT1 that are glucose transport deficient and complemented with the human glucose transporter GLUT1. Activity is measured by DNA content using SYBR green in vitro", "type": "functional", "units": {"inhibition": "%"}}
{"smiles": "CCc1cn2c3c(cc(C(=O)N[C@@H](Cc4ccccc4)[C@H](O)CNC4CCC4)cc13)N(C)S(=O)(=O)CC2", "inhibition": 2.42}
{"smiles": "CCN(CC)CCCC(C)Nc1ccnc2ccc(OC)cc12", "note": "(stereo not given)", "inhibition": 8.15}
{"smiles": "CC[C@H](C)CNC(=O)c1ccnc(-c2ccc(CN3CCC(N4CCCC4)CC3)cc2)c1", "inhibition": 1.51}
{"smiles": "Cc1cccc(C(O)CNc2ccnc(Nc3cccc(-c4csc(C)n4)c3)n2)c1", "note": "(stereo not given)", "inhibition": 3.68}
{"smiles": "Brc1cc(Br)c2c(c1)C(NCCCNC1CCNc3c(Br)cc(Br)cc31)CCN2", "note": "(stereo not given)", "inhibition": 1.08}
{"smiles": "CCOC(=O)Nc1cc(-c2csc(N=C(N)N)n2)cc([N+](=O)[O-])c1", "inhibition": 0.23}
{"smiles": "CCC(C)Oc1ccc2nc(N)nc(N)c2c1Cl", "note": "(stereo not given)", "inhibition": 41.2}
{"smiles": "Cc1ccc(C)c(S(=O)(=O)NCC2CCN(Cc3ccc(O)cc3)CC2)c1", "inhibition": 41.3}
{"smiles": "COc1cccc2cc(C(=O)N[C@@H](CC(C)C)C(=O)N[C@H](C=NN3CCCC3=O)Cc3ccccc3)oc12", "inhibition": 2.46}
{"smiles": "CC1CN(c2nc(NCCc3ccc(O)cc3)nc(NCc3ccccc3-c3ccc(C(F)(F)F)cc3)n2)CC(C)N1", "note": "(stereo not given)", "inhibition": 4.25}
{"smiles": "Cc1nc(-c2cccc(Nc3ccnc4cc(-c5nccs5)ccc34)c2)no1", "inhibition": 2.59}
{"smiles": "O=C(CN1CCN(C(=O)c2ccco2)CC1)Nc1ccccc1Br", "inhibition": -1.39}
{"smiles": "O=C(Nc1ccon1)c1cc(-c2cccnc2)nc2ccc(Br)cc12", "inhibition": 2.83}
{"smiles": "FC(F)(F)c1ccc2[nH]c(-c3ccc(-c4ccc(CN5CCN(c6ccncc6)CC5)cc4)s3)nc2c1", "inhibition": 1.51}
{"smiles": "Clc1cc(Cl)c2cc(CNCCCNc3ccc4ccccc4n3)[nH]c2c1", "inhibition": 0.53}
{"smiles": "Cc1cc(O)c(CN2CCN(Cc3cccs3)CC2)cc1C(C)C", "inhibition": -0.44}
{"smiles": "CCc1cc2c3c(N)nc(N)nc3ccc2n1C(C)CC", "note": "(stereo not given)", "inhibition": 85.2}
{"smiles": "N#Cc1cccc(-c2ccc(C(=O)Nc3ccc4c(c3)CCN(C3CCC3)CC4)cn2)c1", "inhibition": 7.62}
{"smiles": "O=C(Nc1ccccc1Oc1ccccc1)NC1CCN(c2ccnc3cc(Cl)ccc23)C1", "note": "(stereo not given)", "inhibition": 3.65}
{"smiles": "OCCN1CCN(Cc2ccc(-c3ccc(-c4nc5cc(F)ccc5[nH]4)cc3)cc2)CC1", "inhibition": 8.49}
{"smiles": "COc1ccc(N2C(=O)C3C(C2=O)C2(C)c4ccccc4C3(C)c3ccccc32)c([N+](=O)[O-])c1", "note": "(stereo not given)", "inhibition": 9.9}
{"smiles": "CCNc1cc(C(=O)N[C@@H](Cc2ccccc2)[C@H](O)CNCCc2ccccc2)cc(N2CCCCS2(=O)=O)c1", "inhibition": -0.52}
{"smiles": "CC(=O)Nc1ccc(S(=O)(=O)N(Cc2cccc(Oc3ccccc3)c2)C2CCN(C/C=C(\\C)CCC=C(C)C)CC2)cc1", "inhibition": -0.15}
{"smiles": "Cc1[nH]c(-c2ccc(F)cc2)cc1C(=O)NC1CCN(Cc2ccccc2)CC1", "inhibition": 1.59}
{"smiles": "OC(CNc1ccnc(Nc2cccc(CCN3CCOCC3)c2)n1)c1ccccc1", "note": "(stereo not given)", "inhibition": 0.07}
{"smiles": "CCOC(=O)c1nc(-c2ccc(Cl)cc2)[nH]c1NC(=S)NCCCN1CCOCC1", "inhibition": -0.48}
{"smiles": "Oc1ccc(CCNc2nc(NCCCOc3ccccc3-c3ccncc3)nc(N3CCNCC3)n2)cc1", "inhibition": 3.68}
{"smiles": "CC(O)C1CCCCN1C(=O)c1cccc(-c2cccc(-c3nc4cc(C(F)(F)F)ccc4[nH]3)c2)c1", "note": "(stereo not given)", "inhibition": -0.23}
{"smiles": "CS(=O)(=O)c1ccc(CCNCc2ccc(-c3ccc(CN(C(=O)C4CC(=O)c5ccccc54)C4Cc5ccccc5C4)cc3)nc2)cc1", "note": "(stereo not given)", "inhibition": 1.52}
{"smiles": "COc1cc(-c2nc3c4ccccc4c4ccccc4c3[nH]2)cc(OC)c1OC", "inhibition": 1.82}
{"smiles": "N#Cc1ccc(N/C(=N\\c2ccc(-c3ccccc3)cc2)NC2CCCc3ccccc32)c(O)c1", "note": "(stereo not given)", "inhibition": -1.53}
{"smiles": "COc1ccc(Br)cc1C1Nc2ccc3ccccc3c2C2=C1C(=O)CC(c1ccccc1)C2", "note": "(stereo not given)", "inhibition": 1.86}
{"smiles": "O=C(Nc1ccc(C(=O)OCC2CCCN3CCCCC23)cc1)c1ccc(Cl)c(Cl)c1", "note": "(stereo not given)", "inhibition": 0.06}
{"smiles": "O=C(Cc1cccc(Cl)c1)N1CCc2cc3nccc(N4CCN5CCC[C@H]5C4)c3cc21", "inhibition": 3.68}
{"smiles": "Cc1cc2ncc(C(N)=O)c(Nc3ccc(N4CCOCC4)cc3)c2cc1S(C)(=O)=O", "inhibition": 1.97}
{"smiles": "Cc1ccc(Nc2nc3cc(N(C)c4ccnc(Nc5cccc(CS(C)(=O)=O)c5)n4)ccc3o2)cc1", "inhibition": 5.07}
{"smiles": "O=C(Nc1cccc(CN2CCCN(CCc3ccccc3)CC2)c1)c1cc2ccccc2s1", "inhibition": -1.04}
{"smiles": "O=C(NCCCCN1CCC(O)(c2ccc3c(c2)OCO3)CC1)c1ccc(NC(=O)c2ccc(Cl)cc2)cc1", "inhibition": -1.5}
{"smiles": "COc1ccc2nccc(N(C)CC3(O)CCN(CC(O)c4ccc5c(c4)NC(=O)CS5)CC3)c2n1", "note": "(stereo not given)", "inhibition": -0.29}
{"smiles": "O=C(/C=C/c1ccc(Cl)c(Cl)c1)NCCCCCN1CCC(NC(=S)Nc2ccc(Cl)c(Cl)c2)CC1", "inhibition": 4.99}
